# Screening data: PubChem BioAssay, The Scripps Research Institute Molecular Screening Center
# hgDAF12 agonist – H. glycines DAF-12 receptor agonists, primary screen, cell-based, luminescence, HEK293, GAL4 fusion, UAS-luciferase. Nuclear hormone receptor DAF-12 (Heterodera glycines), GAL4 fusion. HEK293 GAL4-hgDAF12 UAS-luciferase reporter, agonist luminescence; normalized to butyrate control. activation, % at 6.8 µM. hit rate 1.8% among 370,000;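 active means activation above a cutoff set at the mean of all screened compounds plus 3 SD, cut at about 10% in these data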;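 further: 0% = DMSO wells and 100% = sodium butyrate wells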
# SMARCA2 activ – SMARCA2 (BRM) function activators, primary screen, cell-based, luminescence, high throughput; MG213 cells, MMTV-luciferase reporter, dexamethasone, overnight; activation, % at 9.1 µM; hit rate 1% among 370,000; AID 652017, 2013; in the data active means activation above about 7.8%;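 further: 0% = vehicle wells and 100% = reference activator wells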
# DAX1 inh-1 – DAX1 (NR0B1) inhibitors on StAR promoter, primary screen, cell-based, luminescence, SF-1 (NR5A1), full-length DAX-1; HEK293T StAR-luciferase reporter, SF-1/DAX-1 repression relief; inhibition, % at 6.8 µM; hit rate 1.1% among 370,000; AID 652010, 2013;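 active means inhibition above the mean over all tested compounds plus 3 SD, cut at about 3.6% in these data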;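 further: 0% = DAX-1 cells with DMSO and 100% = cells lacking DAX-1 with DMSO; higher inhibition means more luminescence from relief of DAX-1 repression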
# hcDAF-12 act – H. contortus DAF-12 nuclear receptor activators, primary screen, cell-based, luminescence, HEK293, lit1-tk-luc reporter | AID 652067, 2013 | activation, % at 6.8 µM | hit rate 1.4% among 370,000 | HEK293 hcDAF-12 lit1-tk-luc reporter; 0% DMSO, 100% Δ7-dafachronic acid;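 active means activation above the mean of all tested compounds plus 3 SD, cut at about 5.5% in these data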;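 further: 100% = response to 3 µM Δ7-dafachronic acid high control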
# ssDAF12 agonist – S. stercoralis DAF-12 nuclear receptor activators, primary screen, cell-based, luminescence, HEK293, GRIP1 co-expression, lit1-tk-luc; activation, % at 6.8 µM; hit rate 1% among 370,000; Nuclear hormone receptor DAF-12 (Strongyloides stercoralis); HEK293 ssDAF-12/GRIP1 lit1-tk-luc reporter; % of 3 µM dafachronic acid response;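 active means activation above the mean over all tested compounds plus 3 SD, cut at about 0.9% in these data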;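 further: 0% = DMSO-only wells and 100% = 3 µM delta7-dafachronic acid wells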
# DAX1 inh-2 – DAX1 (NR0B1) inhibitors, primary screen, cell-based, HEK293, Gal4-DAX1, luciferase luminescence; Nuclear receptor subfamily 0 group B member 1 (Homo sapiens), P51843; HEK293 Gal4-DAX1 luciferase reporter; inhibition, % at 6.75 µM; hit rate 0.99% among 340,000;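 active means inhibition above the mean over all tested compounds plus 3 SD, cut at about 4.2% in these data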;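 further: 0% = DAX1-transfected cells with DMSO and 100% = empty-vector control cells with DMSO; inhibition shows as a rise in luminescence from relieved DAX1 repression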
# Target sequence (P51843 207-470 limits assumed): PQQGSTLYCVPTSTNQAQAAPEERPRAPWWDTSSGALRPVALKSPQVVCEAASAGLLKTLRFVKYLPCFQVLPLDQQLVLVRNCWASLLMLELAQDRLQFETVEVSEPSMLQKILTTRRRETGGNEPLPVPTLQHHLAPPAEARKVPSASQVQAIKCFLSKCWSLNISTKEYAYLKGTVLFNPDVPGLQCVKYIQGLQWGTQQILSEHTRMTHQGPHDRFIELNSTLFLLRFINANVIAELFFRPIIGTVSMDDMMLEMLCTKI
# SMARCA2 conf – SMARCA2 (BRM) function activators, confirmation, cell-based, luminescence, triplicate. AID 652260, 2013. hit rate 30% among 3,500. MG213 cells, MMTV-luciferase with dexamethasone, overnight; MG213 cells expressing E1A, Rb sequestered; DMSO wells 0%, reference activator 100%. shares compounds with SMARCA2 activ. activation, % at 9.1 µM;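 active means activation above its plate's cutoff, the mean activation of tested wells plus 3 SD, cut at about 7.9% in these data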
# VP16 Luc act – GAL4-VP16 luciferase reporter activation, counter-screen for SMARCA2 (BRM) activator project, cell-based, pG5luc, luminescence, high throughput. shares compounds with SMARCA2 activ. HEK293 GAL4-VP16 pG5luc reporter; scaled: DMSO wells 0%, SAHA wells 100%. activation, % at 9.1 µM. hit rate 41% among 3,500. AID 686939, 2013;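 active means activation above the solvent-only control well mean plus 3 SD, averaged across control plates, cut at about 5.2% in these data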
# * marks the source's active call; other numbers are inactive results; x = not tested or not shown. Compounds with a hit are over-represented: about 4.8% of the library has one in this group of screens.
SMILES,hgDAF12 agonist,SMARCA2 activ,DAX1 inh-1,hcDAF-12 act,ssDAF12 agonist,DAX1 inh-2,SMARCA2 conf,VP16 Luc act
COc1ccc(C(=O)N/N=C/c2ccc(N3CCOCC3)s2)cc1OC,2.0,8.4*,0.6,-0.5,-1.1,0.8,-2.0,-1.2
Brc1ccc(CN2CCN(c3ncc(Cc4ccccc4)cn3)CC2)cc1,-1.4,-6.5,-3.2,-3.2,-0.9,x,x,x
O=C(c1cc(-c2ccc(Cl)cc2)on1)N1CCCCCC1,8.9,10.5*,2.0,5.5,-0.5,1.4,8.1*,9.2*
CCOC(=O)c1c(CN(C)C)n(C)c2c(O)c(N=NC(N)=O)c3ccc(Br)cc3c12,-1.8,9.1*,-0.9,-1.0,-1.5,1.7,2.7,6.3*
Cc1ccc(C(=O)N/C(=C/c2ccco2)C(=O)NCC2CCCO2)cc1 (configuration not stated),-0.3,9.9*,0.1,-0.9,-1.4,1.2,2.5,1.4
COc1cccc(CNC(=O)[C@H]2CCCN2C(=O)[C@H]2CCCN2C(=O)c2ccc(C)c(C)c2)c1,-0.4,1.1,-2.4,-2.3,-0.7,x,x,x
CCCn1nnc(NC(=O)c2cccc(OCC)c2)n1,7.9,4.5,0.9,-0.5,-1.2,1.5,x,x
COC(=O)[C@]12C[C@H](CC(=O)N3CCC(c4ccccc4)CC3)C(=O)N(CCc3ccc(OC)c(OC)c3)C1=C[C@H](C(C)(C)C)O[C@@H]2C,-1.3,-5.7,-0.9,0.1,-1.4,x,x,x
O=C(COC(=O)c1cc(Br)c(Br)s1)NCCC1=CCCCC1,0.2,9.3*,-0.5,-0.4,-1.6,-1.5,-3.2,1.6
COC(=O)C1CCc2c(ccc3c2CCCC3)C1=O (configuration not stated),5.7,11.0*,4.3*,1.1,-0.8,4.4*,5.6,8.5*
Cc1[nH]c(=O)[nH]c(=O)c1CCSSCCc1c(C)[nH]c(=O)[nH]c1=O,3.8,-1.4,-0.8,-0.7,-0.9,x,x,x
CN(C)/N=C/c1c(O)ccc2ccccc12,-1.9,-0.6,-0.2,0.1,-1.0,0.2,x,x
C(=C\c1nc(-c2ccncc2)no1)/c1ccccc1,10.4,8.1*,2.3,5.3,-0.4,1.9,8.1*,5.3*
O=C(CCCN1C(=O)S/C(=C\C=C\c2ccccc2)C1=O)Nc1ccc(C(=O)O)cc1,5.0,8.5*,0.8,0.4,-0.7,1.3,5.0,1.9
COc1cc(OC)nc(C(NC(=O)C2CCN(Cc3c[nH]c4ccccc34)CC2)c2ccc(Cl)cc2)n1 (configuration not stated),-0.2,11.8*,-0.1,2.8,-0.7,x,-4.4,0.9
NS(=O)(=O)c1ccc(CCNc2ccc(C(F)(F)F)cn2)cc1,-0.4,-1.7,-0.5,-0.3,-1.3,0.4,x,x
Cc1cc(C(=O)NCCC2=CCCCC2)c(C)o1,7.5,11.1*,2.5,3.5,-0.2,2.5,19.5*,11.8*
CCN(CC)c1ccc(/C=N/NC(=O)Nc2ccccc2)cc1,10.9*,11.5*,1.5,4.2,0.3,1.9,11.5*,10.8*
O=S1(=O)c2ccc(N3CCC[C@@H]3CO)cc2O[C@H]2CCN1C2,-2.6,-1.2,-0.3,1.9,-0.8,x,x,x
CCc1ccc(C(O)c2ncc(-c3ccccc3F)[nH]2)cc1 (configuration not stated),4.4,13.3*,4.1*,0.9,-0.3,x,4.9,4.7
COc1ccc(-c2noc(-c3ccc4c(c3)OCO4)n2)cc1,2.9,14.5*,0.9,1.0,-0.6,0.0,15.4*,9.3*
CCOC(=O)c1cnc(SCC(=O)c2ccccc2)nc1N,5.8,14.1*,1.8,0.5,-0.3,2.2,13.5*,9.0*
CC1(C(=O)NS(=O)(=O)c2ccccc2C(F)(F)F)CCN1C(=O)CCc1cccs1 (configuration not stated),0.0,8.7*,0.5,0.8,-1.2,x,-3.3,1.5
COc1ccc(C(=O)C2CC2)cc1,5.1,-3.5,-0.3,1.4,-0.6,2.0,x,x
c1ccc(-c2nc3ccccc3nc2-c2ccc(CN3CCC4(CC3)CNc3ccccc34)cc2)cc1,0.6,-4.3,-0.1,-0.4,-0.5,x,x,x
SMILES,hgDAF12 agonist,SMARCA2 activ,DAX1 inh-1,hcDAF-12 act,ssDAF12 agonist,DAX1 inh-2,SMARCA2 conf,VP16 Luc act
COc1ccccc1-c1csc(C(NC(C)=O)c2ccc(F)c(F)c2)n1 (configuration not stated),4.2,1.4,0.2,-2.4,-0.8,x,x,x
Cc1ccc(S(=O)(=O)N2CCCc3nc(C)c(C)cc32)cc1,-2.1,-2.6,-1.8,-2.3,-0.4,x,x,x
COC(=O)[C@@]12CCCCC3=C1N(CCC3)C(=O)[C@H]2CC(=O)N1CCN(C(=O)c2ccco2)CC1,0.5,0.6,0.3,0.2,-1.2,x,x,x
CC(C)(C)C(=O)c1c(N)[nH]c(C(=O)c2ccccc2)c1-c1ccccc1,0.2,-1.3,0.4,-1.0,-0.9,x,x,x
COc1ccc(CN(CCN2CCOCC2)C(=O)c2ccc(F)cc2Cl)cc1OC,-0.4,-7.4,1.0,-3.1,-1.0,x,x,x
CS(=O)(=O)N1CCN(c2ccc(NC(=O)c3ccc(Br)o3)cc2)CC1,7.4,3.1,2.5,0.8,0.0,1.4,x,x
Cc1[nH]c2ccccc2c1CC(=O)Nc1ccc(Nc2cccnc2)c(-c2ccc(OC(F)(F)F)cc2)c1,1.0,-4.3,-0.8,1.6,0.0,x,x,x
